The results in this text go back to PubChem BioAssay (EPA / NIEHS).

Active and inactive are the calls of the source. The calls were made as follows: active = hit-call score of the fitted dose curve at least 0.9, where 1 is the maximum; inactive = score below 0.9.

Read-out in this experiment: 3-Hydroxy-3-Methylglutaryl-CoA Synthase 2 (HMGCS2), HMGCS2 (gene 3158)
The experiment can be described thus: LTEA_HepaRG_HMGCS2: Life Technologies and Expression Analysis (LTEA) Assay for 3-Hydroxy-3-Methylglutaryl-CoA Synthase 2 (HMGCS2) using HepaRG (AID 2283504). Particulars: mRNA level, 48 h; actives raise or lower the signal. As for the experimental part: LTEA_HepaRG is a cell based, multiplexed-readout assay that uses HepaRG, a human liver cell line, with measurements taken at 48 hours after chemical dosing on a 96-well plate.LTEA_HepaRG_HMGCS2 is one of 102 assay component(s) measured in the LTEA HepaRG cell culture assay. It is a marker of Steatosis.Data from the assay component LTEA_HepaRG_HMGCS2 was analyzed into 1 endpoint. This assay endpoint, LTEA_HepaRG_HMGCS2, was analyzed with bidirectional fitting relative to DMSO as the negative control and baseline of activity. Using a type of inducible reporter, measures of mRNA induction for gain or loss-of-signal activity can be used to understand regulation of transcription factor activity. To generalize the intended target to other relatable targets, this assay endpoint is annotated to the lyase intended target family, where the subfamily is HMG-CoA synthase.
A total of 1060 chemcials from the ToxCast library were tested in eight-point concentration-response experiments. Cell culture and cytotoxicity assays were conducted at Thermo Fisher Scientific's Custom Services facility (Madison, WI). A single lot of human HepaRG cells (Thermo Fisher Scientific, Frederick, MD) was used for the cell culture experiments. 96-well format collagen type I coated plates of human HepaRG cells were prepared using established methods. Briefly, cryopreserved HepaRG cells were thawed, plated at a density of approximately 100,000 cells/well in HepaRG Thaw, Plate, and General Purpose media (HPRG770, Thermo Fisher Scientific), and incubated for 48 hours. 0.5% DMSO was selected as vehicle control to balance the requisite need of DMSO in HepaRG cultures to maintain differentiation (for example, baseline metabolism, proportions of hepatocytes vs. cholangiocytes), while enabling further hepatic receptor pathway activation (for example, PXR and CAR) in response to chemical exposure. 48 hours after plating, the culture medium was replaced with HepaRG Serum-Free Incudtion Media. Cells were exposed to each test chemical in duplicate and maintained in CO2 incubators for another 48 hours. Chemical plates were thawed to room temperature and 200x concentrations of treatment groups were prepared. 8-point conentration-reponse curves were made with the highest exposure at 100 uM, followed by half-log dilutions, all in 0.5% DMSO. Each test plate contained variouse controls, induction positive controls (1mM phenobarbital), cytotoxicity positive controls ([…] aflatoxin B1), vehicle controls (0.5% DMSO), and total lysis controls (0.5% DMSO). Cell morphology images were taken using an Essen IncuCyte FLR automated microscope, with six 96-well plates imaged in about 24 minutes. Images were captured and exported and JPEG files. Spent culture media was transfered to black-well plates for the LDH assay, and remaining media was sorted at -80 C for later use. Cells were treated with RLT buffer and frozen until shipped for gene expression analysis. Total RNA was isolated from the cell suspension in 75 uL of Buffer RLT (Qiagen, Germantown, MD 20874) by Quintiles/Expression Analysis (Durham, NC) using a custom isolation procedure. Total RNA from each plate well was transferred to a preamplification plate. Fluidigm's 96.96 Dynamic ArrayTM (Fluidigm, Amsterdam, the Netherlands) technology was used for gene expression analyses by quantitative reverse transcription polymerase chain reaction (qRT-PCR, performed by Quintiles/Expression Analysis, Durham, NC)89. Standard TaqManTM Assays (Applied Biosystems/ThermoFisher Scientific, Foster City, CA) were used to assess the expression of 93 genes selected based on their selectivity and sensitivity to important hepatic receptors known to be modulated by environmental chemicals; importance in human hepatocyte functionality; and hepatotoxicity. […]
In the case of `CCC(C)(C)C1CCC(O)CC1` (stereo not given), the compound was called inactive. What is called AC50 is the midpoint of the concentration-response curve, whichever way the signal moves. Turning to `CC1=C(/C=C/C(C)=C/C=C/C(C)=C/C(=O)O)C(C)(C)CCC1`, the concentration at half-maximal activity (AC50) is 23.9 µM (active). On to `Oc1cc2ccccc2c2ccccc12`, for which the result was inactive. Consider `CC(C)(C)c1cc(C(C)(C)C)c(O)c(C(C)(C)C)c1`, for which the AC50 is 21 µM (active). Take `CC(C)(C)c1ccc(O)c(C(C)(C)C)c1`: the outcome was inactive. On the same count and under the same terms, the value for `CC(=O)NC1(c2cccc(F)c2)CCN(CC[C@@]2(c3ccc(Cl)c(Cl)c3)CN(c3ccccc3)C(=O)CO2)CC1` was “inactive”.

With `O=C(O)c1ccccc1C(c1ccc(O)cc1)c1ccc(O)cc1`, the call was inactive. Still for that read-out and setting: under `CCCCCCCC(=O)O` stands “inactive”.

Turning to `CCN(CC)CCNc1ccc(CNC=O)c2sc3ccc(OC)cc3c(=O)c12`, the concentration at half-maximal activity (AC50) is 74.3 µM (active). For the compound `c1ccc2c(c1)Cc1ccccc1-2`, the call was inactive.

On to `COC(=O)CCCCC(=O)OC`, for which the result was inactive. Still for that read-out and setting: the value for `O=c1c(-c2ccc(O)cc2)coc2cc(O)ccc12` was “inactive”; that for `C#C[C@]1(O)CC[C@H]2[C@@H]3CCC4=CC(=O)CC[C@@H]4[C@H]3CC[C@@]21C` was “inactive”; that for `CC(O)CO` (stereo not given) was “inactive”.

Regarding `NC(=O)N(O)[C@@H]1C=C[C@H](Oc2cccc(Oc3ccc(F)cc3)c2)C1`, the concentration at half-maximal activity (AC50) is 40.6 µM (active). Turning to `CC(C)CCCCCCOC(=O)CCCCC(=O)OCCCCCCC(C)C`, the call was inactive. Regarding `COCC(C)O` (stereo not given), the outcome was inactive. Consider `CCCCCCCCCCCCc1ccccc1S(=O)(=O)O`, for which the AC50 is 83.1 µM (active).

As for `CCCCCCCCOC(=O)CCCCCCCCC(=O)OCCCCCCCC`, the outcome was inactive. For the compound `OCCC(F)(F)C(F)(F)C(F)(F)C(F)(F)C(F)(F)C(F)(F)F`, the result was inactive. For the compound `CCc1nn(C2CCCCC2)c2cc(C3(C#N)CCC(C(=O)O)CC3)ccc12` (stereo not given), the half-maximal activity concentration (AC50) is 81.8 µM (active). In the case of `c1ccc2c(c1)ccc1ccccc12`, the outcome was inactive. Still for that read-out and setting: the value for `CCCCC(CC)COC(=O)CCCCC(=O)OCC(CC)CCCC` (stereo not given) was “inactive”.

As for `Nc1cccc2c(N)cccc12`, the compound was classed as inactive. For the compound `Oc1cccc(O)c1`, the call was inactive. Regarding `N#C[C@@H]1CC(F)(F)CN1C(=O)CNC1CC2CCC(C1)N2c1ncccn1` (stereo not given in full), the result was inactive.

Regarding `CCCCCCC(=O)O`, the call was inactive. Consider `c1ccc2cc3c(ccc4ccccc43)cc2c1`, for which the AC50 was 19.7 µM (active). With `CCCCCCCCCCCCCCCS(=O)(=O)Oc1ccccc1`, the outcome was inactive.

Regarding `CC[C@H](C)[C@@H](C(=O)O)n1sc2ccccc2c1=O`, the compound was classed as inactive.

As for `CCCOc1sc(C(=O)N2CCC(c3cc(CN)ccc3F)CC2)c(C)c1Br`, the compound was called inactive. Turning to `CCCCCCCCC(=O)O`, the result was inactive. In the case of `Cc1cc(CCN2CCN(c3nsc4ccccc34)CC2)cc2c1NC(=O)CC2(C)C`, the half-maximal activity concentration (AC50) was 78 µM (active). For the compound `Cc1cc(C)c(O)c(C)c1`, the compound was classed as inactive. For the compound `NC(=O)N1C(=O)C(C(=O)c2cc(Cl)cs2)c2cc(F)c(Cl)cc21` (stereo not given), the half-maximal activity concentration (AC50) is 20.7 µM (active).

Take `CCc1ccc(CCOc2ccc(CC3SC(=O)NC3=O)cc2)nc1` (stereo not given): the half-maximal activity concentration (AC50) was 85.2 µM (active).

With `CCOC(=O)CC(O)(CC(=O)OCC)C(=O)OCC`, the compound was classed as inactive. Still for that read-out and setting: the value for `CCCCCCCCCCCCN1CCCC1=O` was “inactive”. Consider `CC(C)(C)CC(C)(C)c1ccc(O)c(-n2nc3ccccc3n2)c1`, for which the AC50 was 50 µM (active). On to `CN1CCN(c2ccccc2/C=C2\SCCN(c3ccc(Cl)c(Cl)c3)C2=O)CC1`, for which the AC50 is 60.3 µM (active).
